Measured values published in PubChem BioAssay (NCATS).
Several values for one entry are separate records, joined by “and”; a condition that tells them apart may be missing. Identical values can stand only once. Records with an inconclusive call do not appear. Values without a mark were called inactive. Activity calls are given as the source filed them. Calls come from the whole dose curve; as a rule, active = well fitted inhibition curve with a large enough effect; inconclusive = small, poorly fitted or top-dose-only effect; inactive = no such curve, though single readings can be large or run the other way.

Assay: Primary qHTS for inhibitors of nuclear receptor binding SET domain protein 2 (NSD2) in an RCH-ACV wild type WT cells (2C) (AID 1645877); note: nearly all actives have a fitted effect of over 70% in size
Settings: RCH-ACV (leukaemia line) NSD2 WT (2C) viability, CellTiter-Glo, 72 h; series mostly up to 44.9 µM; activity change, negative = cell killing: at the top concentration
% is set by controls: 0 for no effect and ±100 for the full control effect; potency is the fitted concentration of half-maximal effect.

Structure (SMILES) | Potency | activity change, negative = cell killing | outcome
CON(C)C(=O)N1N=C(c2cc(F)ccc2F)S[C@@]1(CCCN)c1ccccc1 | 6.5 nM (active) and 13.2 nM (active) |  | 
COc1ccc2cc(OCC3(C(=O)O)CN(C(=O)c4ccc(F)cc4)C3)ccc2c1 |  | 7.38% | 
O=C1N(CC2CCCCN2)CCN1c1ccccc1 (stereo not given) |  |  | inactive
Cc1onc(-c2ccccc2)c1C(=O)N[C@@H]1C(=O)N2[C@@H]1SC(C)(C)[C@@H]2C(=O)O | inactive |  | 
COc1cccc(-n2nc(C(=O)O)cc2-c2ccc(C3CCCCC3)c(Cl)c2)c1 |  | -9.21% | 
CC(=O)N1CCN(NC(=O)c2ccc(F)cc2)CC1 |  |  | inactive
CC(C)N(C[C@H]1O[C@@H](n2cnc3c(N)ncnc32)[C@H](O)[C@@H]1O)C1CC(CCc2nc3ccc(C(C)(C)C)cc3[nH]2)C1 (stereo not given in full) |  | -18.1% | 
CC1(C)OC(=O)C(OCC2CC2)=C1c1ccc(S(C)(=O)=O)cc1 |  | -7.53% | 
CCn1c2ccccc2c2cc(CNC)ccc21 | 23 µM (active) |  | 
FC(F)(F)c1cc(C(F)(F)F)c2ccc3nc(-c4nnco4)cn3c2n1 |  | 0.197% | 
N[C@@H](CC(=O)N1CCn2c(nnc2C(F)(F)F)C1)Cc1[nH]nc2c(F)c(F)ccc12 |  | 2.5% | 
O=c1ccn([C@@H]2O[C@H](CO)[C@@H](O)[C@H]2O)c(=O)[nH]1 |  | -7.99% | 
COc1ccc([C@@H]2N[C@H](C(=O)O)Cc3c2[nH]c2ccccc32)cc1CN1CCN(c2ccccc2F)CC1 |  |  | inactive
Cc1ccc(C(=O)Nc2ccc(Oc3cc4cnn(C)c4cc3-c3cn[nH]c3)c(F)c2)c(=O)n1-c1ccc(F)cc1 | 2.9 µM (active) and 3.72 µM (active) |  | 
CC1(C)CCC(C)(C)c2cc([C@@H](O)C(=O)Nc3ccc(C(=O)O)cc3F)ccc21 |  | -23% | 
CC(C)Nc1cc(-c2c[nH]c(C(=O)N[C@H](CO)c3cccc(Cl)c3)c2)c(Cl)cn1 | 8.17 µM (active) and 2.95 µM (active) |  | 
O=C(c1ccc(F)cc1)C1CCN(CCn2c(=O)nc3n(c2=O)CCCC3)CC1 |  | -8.23% | 
COCCCNCC1COc2ccccc2O1 (stereo not given) |  | -0.873% | 

Structure (SMILES) | Potency | activity change, negative = cell killing | outcome
Cc1cc(Nc2ncc(Cl)c(Nc3ccccc3S(=O)(=O)C(C)C)n2)c(OC(C)C)cc1C1CCNCC1 | 2.9 µM (active) and 3.72 µM (active) |  | 
O=C(NCC(=O)N1CC[C@H](NC2CCC(O)(c3ccc(-c4ncccn4)cn3)CC2)C1)c1cccc(C(F)(F)F)c1 (stereo not given in full) |  | 2.26% | 
Cc1[nH]cnc1C1CCN(c2nc3cccc4c3n2CCC4=O)CC1 |  | -2.11% | 
CC(=O)c1cnc2ccc(-c3cc(Cl)c(O)c(Cl)c3)nc2c1NC1CCC(CN(C)C)CC1 (stereo not given) | 38.2 nM (active) and 3.7 nM (active) |  | 
O=C(CCCCc1ccc2ccccc2c1)C(F)(F)F |  | -10.8% [at 91.9 µM] | 
CC(C)(C)NCc1cc(Nc2ccnc3cc(Cl)ccc23)c2c(c1O)CCCC2 |  | -13.7% [at 0.588 µM] | 
CC[C@H]1OC(=O)C[C@@H](O)[C@H](C)[C@@H](O[C@@H]2O[C@H](C)[C@@H](O)[C@H](N(C)C)[C@H]2O)[C@@H](CCN2C[C@H](C)C[C@H](C)C2)C[C@@H](C)C(=O)/C=C/C(C)=C/[C@@H]1CO[C@@H]1O[C@H](C)[C@@H](O)[C@@H](OC)[C@H]1OC |  | -21.1% | 
CN1CCC(c2c[nH]c3ccc(NC(=O)c4ccc(F)cc4)cc23)CC1 |  | -4.08% | 
Cc1cc(C)cc(NC(=O)Cc2ccc(OC(C)(C)C(=O)O)cc2)c1 |  |  | inactive
CNC(=O)c1ccc(Nc2ncc(C(F)(F)F)c(NCc3nccnc3N(C)S(C)(=O)=O)n2)cc1 | 2.05 µM (active) and 1.86 µM (active) |  | 
CN(C)C/C=C/C(=O)Nc1ccc(C(=O)Nc2cccc(Nc3ncc(Cl)c(-c4c[nH]c5ccccc45)n3)c2)cc1 | 18.3 nM (active) and 46.8 nM (active) |  | 
C=C1CC[C@@H]2[C@](C)(CO)[C@H](O)CC[C@@]2(C)[C@@H]1C/C=C1/C(=O)OC[C@H]1O | 7.42 µM (active) |  | 
COc1ccc(C)c2sc(NC(=O)c3ccncc3)nc12 |  | -7.58% | 
CCC(=O)NS(=O)(=O)c1ccc(-c2c(-c3ccccc3)noc2C)cc1 | inactive |  | 
CCc1c(CC(N)=O)c2cc(OCCCP(=O)(O)O)ccc2n1Cc1ccccc1 |  |  | inactive
COC(=O)[C@H](CC1C=NC=N1)NCC12CC3CC(CC(C3)C1)C2 (stereo not given in full) |  |  | inactive
Cc1cc(C)c(S(=O)(=O)N(Cc2ccc(-c3cccc(S(C)(=O)=O)c3)cc2)Cc2ccc(C(F)(F)F)o2)c(C)c1 |  |  | inactive
